# In ChEMBL document CHEMBL2218924, “A broad activity screen in support of a chemogenomic map for kinase signalling research and drug discovery” (Biochem J, 2013):
# Legend:
# [1] = biological target: T1, Ephrin type-B receptor 1 (Homo sapiens) (UniProt P54762); conditions: at 10 µM
# T1 sequence (whole entry): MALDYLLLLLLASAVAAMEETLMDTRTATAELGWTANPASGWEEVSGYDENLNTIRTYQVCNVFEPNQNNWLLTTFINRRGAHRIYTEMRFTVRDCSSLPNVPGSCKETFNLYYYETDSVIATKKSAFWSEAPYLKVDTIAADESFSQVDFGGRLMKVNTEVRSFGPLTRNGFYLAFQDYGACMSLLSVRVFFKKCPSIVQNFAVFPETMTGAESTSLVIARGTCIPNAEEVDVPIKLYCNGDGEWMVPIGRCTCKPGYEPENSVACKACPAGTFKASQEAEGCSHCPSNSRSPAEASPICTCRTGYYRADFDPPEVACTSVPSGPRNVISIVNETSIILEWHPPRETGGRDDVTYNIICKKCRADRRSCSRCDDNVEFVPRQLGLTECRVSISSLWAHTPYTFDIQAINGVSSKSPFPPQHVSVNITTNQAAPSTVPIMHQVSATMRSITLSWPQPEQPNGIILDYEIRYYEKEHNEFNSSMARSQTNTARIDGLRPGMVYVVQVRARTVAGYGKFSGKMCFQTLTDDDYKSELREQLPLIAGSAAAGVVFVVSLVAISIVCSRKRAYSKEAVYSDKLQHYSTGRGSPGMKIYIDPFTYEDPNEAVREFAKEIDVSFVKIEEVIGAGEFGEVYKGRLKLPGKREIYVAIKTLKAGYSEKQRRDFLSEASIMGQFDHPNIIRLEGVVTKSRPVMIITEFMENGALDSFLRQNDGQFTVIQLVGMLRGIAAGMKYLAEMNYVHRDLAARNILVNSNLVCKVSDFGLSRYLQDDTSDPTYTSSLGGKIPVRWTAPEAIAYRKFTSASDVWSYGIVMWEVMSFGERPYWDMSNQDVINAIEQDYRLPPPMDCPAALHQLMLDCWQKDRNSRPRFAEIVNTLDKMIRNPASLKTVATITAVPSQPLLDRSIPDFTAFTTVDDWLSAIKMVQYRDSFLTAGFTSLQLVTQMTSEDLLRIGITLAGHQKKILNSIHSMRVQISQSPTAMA
# [2] = biological target: T2, Ephrin type-B receptor 2 (Homo sapiens) (UniProt P29323); conditions: at 1 µM
# T2 sequence (whole entry): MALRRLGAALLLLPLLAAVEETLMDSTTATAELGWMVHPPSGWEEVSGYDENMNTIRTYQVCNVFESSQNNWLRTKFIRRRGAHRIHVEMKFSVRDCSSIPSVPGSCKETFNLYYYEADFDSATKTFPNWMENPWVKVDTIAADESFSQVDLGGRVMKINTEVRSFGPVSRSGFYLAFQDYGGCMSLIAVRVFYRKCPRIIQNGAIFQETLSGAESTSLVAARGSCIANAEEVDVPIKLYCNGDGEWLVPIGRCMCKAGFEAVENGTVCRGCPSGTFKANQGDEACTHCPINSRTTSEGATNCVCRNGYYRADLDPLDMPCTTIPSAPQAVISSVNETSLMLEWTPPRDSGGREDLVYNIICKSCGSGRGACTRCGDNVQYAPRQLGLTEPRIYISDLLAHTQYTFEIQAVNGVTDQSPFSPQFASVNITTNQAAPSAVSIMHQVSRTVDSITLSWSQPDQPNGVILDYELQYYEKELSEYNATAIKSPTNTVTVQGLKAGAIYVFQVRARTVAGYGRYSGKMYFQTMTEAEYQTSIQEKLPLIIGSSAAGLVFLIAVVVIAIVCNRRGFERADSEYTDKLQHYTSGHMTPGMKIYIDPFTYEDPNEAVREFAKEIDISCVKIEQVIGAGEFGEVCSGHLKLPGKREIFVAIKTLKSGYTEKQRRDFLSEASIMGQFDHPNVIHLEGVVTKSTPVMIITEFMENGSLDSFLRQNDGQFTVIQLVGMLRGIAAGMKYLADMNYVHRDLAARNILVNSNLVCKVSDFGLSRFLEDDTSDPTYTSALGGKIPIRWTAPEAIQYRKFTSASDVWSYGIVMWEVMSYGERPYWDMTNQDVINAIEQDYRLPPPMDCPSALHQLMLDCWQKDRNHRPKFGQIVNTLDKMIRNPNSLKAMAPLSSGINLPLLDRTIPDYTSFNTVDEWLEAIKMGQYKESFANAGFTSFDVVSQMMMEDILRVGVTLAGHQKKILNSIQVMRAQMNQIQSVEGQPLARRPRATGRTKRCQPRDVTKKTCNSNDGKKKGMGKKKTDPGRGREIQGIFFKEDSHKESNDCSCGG
# [3] = biological target: T2, Ephrin type-B receptor 2 (Homo sapiens); conditions: at 10 µM
# [4] = biological target: T3, Ephrin type-B receptor 3 (Homo sapiens) (UniProt P54753); conditions: at 1 µM
# T3 sequence (whole entry): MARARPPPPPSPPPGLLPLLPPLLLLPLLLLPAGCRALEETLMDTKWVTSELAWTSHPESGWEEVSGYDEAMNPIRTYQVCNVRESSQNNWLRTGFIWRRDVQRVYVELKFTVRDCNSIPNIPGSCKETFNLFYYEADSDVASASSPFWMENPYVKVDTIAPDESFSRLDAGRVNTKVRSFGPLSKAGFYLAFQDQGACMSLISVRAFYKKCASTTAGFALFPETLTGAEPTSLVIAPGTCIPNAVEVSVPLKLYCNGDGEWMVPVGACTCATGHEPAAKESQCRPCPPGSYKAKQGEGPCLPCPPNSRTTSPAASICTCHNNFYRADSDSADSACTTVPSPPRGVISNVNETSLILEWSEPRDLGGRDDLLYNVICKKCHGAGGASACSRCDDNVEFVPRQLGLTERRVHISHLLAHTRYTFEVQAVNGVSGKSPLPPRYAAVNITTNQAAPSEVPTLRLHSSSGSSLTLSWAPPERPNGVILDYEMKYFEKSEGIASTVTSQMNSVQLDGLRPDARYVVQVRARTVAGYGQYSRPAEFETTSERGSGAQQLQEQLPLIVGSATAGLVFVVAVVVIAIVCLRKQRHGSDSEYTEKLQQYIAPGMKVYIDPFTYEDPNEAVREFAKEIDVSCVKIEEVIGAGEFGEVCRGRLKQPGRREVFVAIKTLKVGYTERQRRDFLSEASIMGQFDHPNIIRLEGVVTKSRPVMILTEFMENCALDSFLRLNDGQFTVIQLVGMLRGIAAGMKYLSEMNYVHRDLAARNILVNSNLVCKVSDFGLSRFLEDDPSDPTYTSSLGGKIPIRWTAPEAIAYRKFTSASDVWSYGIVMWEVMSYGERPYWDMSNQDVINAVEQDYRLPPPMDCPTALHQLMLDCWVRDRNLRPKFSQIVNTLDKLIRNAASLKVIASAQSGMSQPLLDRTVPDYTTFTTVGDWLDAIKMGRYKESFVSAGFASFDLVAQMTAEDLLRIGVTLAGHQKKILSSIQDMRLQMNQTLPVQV
# [5] = biological target: T3, Ephrin type-B receptor 3 (Homo sapiens); conditions: at 10 µM
# [6] = biological target: T4, Ephrin type-B receptor 4 (Homo sapiens) (UniProt P54760); conditions: at 1 µM
# T4 sequence (whole entry): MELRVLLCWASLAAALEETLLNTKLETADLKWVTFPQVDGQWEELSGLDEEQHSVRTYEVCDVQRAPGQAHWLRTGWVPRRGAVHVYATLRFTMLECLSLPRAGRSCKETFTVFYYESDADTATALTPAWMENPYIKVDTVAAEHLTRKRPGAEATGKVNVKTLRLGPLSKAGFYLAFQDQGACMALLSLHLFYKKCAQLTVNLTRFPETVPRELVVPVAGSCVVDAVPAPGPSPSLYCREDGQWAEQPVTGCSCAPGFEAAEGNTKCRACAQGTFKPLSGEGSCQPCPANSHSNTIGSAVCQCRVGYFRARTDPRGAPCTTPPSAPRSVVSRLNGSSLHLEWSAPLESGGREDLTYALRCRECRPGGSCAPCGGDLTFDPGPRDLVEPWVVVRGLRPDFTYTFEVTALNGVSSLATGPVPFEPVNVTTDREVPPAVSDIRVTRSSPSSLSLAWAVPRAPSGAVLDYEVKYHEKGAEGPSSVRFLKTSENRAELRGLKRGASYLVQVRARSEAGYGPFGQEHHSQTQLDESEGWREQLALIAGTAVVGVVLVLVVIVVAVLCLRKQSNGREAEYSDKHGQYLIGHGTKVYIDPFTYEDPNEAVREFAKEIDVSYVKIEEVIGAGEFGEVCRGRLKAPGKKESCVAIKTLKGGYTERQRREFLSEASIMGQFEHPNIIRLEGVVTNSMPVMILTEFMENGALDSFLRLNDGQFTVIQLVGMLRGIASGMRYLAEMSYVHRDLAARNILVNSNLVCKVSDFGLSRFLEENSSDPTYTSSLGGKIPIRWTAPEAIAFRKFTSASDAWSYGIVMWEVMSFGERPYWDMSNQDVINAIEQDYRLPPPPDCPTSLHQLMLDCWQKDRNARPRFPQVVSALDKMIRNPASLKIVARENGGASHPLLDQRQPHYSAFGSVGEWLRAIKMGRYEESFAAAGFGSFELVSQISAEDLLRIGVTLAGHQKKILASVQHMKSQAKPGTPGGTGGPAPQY
# [7] = biological target: T4, Ephrin type-B receptor 4 (Homo sapiens); conditions: at 10 µM
# [8] = biological target: Receptor tyrosine-protein kinase erbB-4 (Homo sapiens) (UniProt Q15303); conditions: at 1 µM
# Chain of Receptor tyrosine-protein kinase erbB-4 (Homo sapiens) (Q15303 whole entry): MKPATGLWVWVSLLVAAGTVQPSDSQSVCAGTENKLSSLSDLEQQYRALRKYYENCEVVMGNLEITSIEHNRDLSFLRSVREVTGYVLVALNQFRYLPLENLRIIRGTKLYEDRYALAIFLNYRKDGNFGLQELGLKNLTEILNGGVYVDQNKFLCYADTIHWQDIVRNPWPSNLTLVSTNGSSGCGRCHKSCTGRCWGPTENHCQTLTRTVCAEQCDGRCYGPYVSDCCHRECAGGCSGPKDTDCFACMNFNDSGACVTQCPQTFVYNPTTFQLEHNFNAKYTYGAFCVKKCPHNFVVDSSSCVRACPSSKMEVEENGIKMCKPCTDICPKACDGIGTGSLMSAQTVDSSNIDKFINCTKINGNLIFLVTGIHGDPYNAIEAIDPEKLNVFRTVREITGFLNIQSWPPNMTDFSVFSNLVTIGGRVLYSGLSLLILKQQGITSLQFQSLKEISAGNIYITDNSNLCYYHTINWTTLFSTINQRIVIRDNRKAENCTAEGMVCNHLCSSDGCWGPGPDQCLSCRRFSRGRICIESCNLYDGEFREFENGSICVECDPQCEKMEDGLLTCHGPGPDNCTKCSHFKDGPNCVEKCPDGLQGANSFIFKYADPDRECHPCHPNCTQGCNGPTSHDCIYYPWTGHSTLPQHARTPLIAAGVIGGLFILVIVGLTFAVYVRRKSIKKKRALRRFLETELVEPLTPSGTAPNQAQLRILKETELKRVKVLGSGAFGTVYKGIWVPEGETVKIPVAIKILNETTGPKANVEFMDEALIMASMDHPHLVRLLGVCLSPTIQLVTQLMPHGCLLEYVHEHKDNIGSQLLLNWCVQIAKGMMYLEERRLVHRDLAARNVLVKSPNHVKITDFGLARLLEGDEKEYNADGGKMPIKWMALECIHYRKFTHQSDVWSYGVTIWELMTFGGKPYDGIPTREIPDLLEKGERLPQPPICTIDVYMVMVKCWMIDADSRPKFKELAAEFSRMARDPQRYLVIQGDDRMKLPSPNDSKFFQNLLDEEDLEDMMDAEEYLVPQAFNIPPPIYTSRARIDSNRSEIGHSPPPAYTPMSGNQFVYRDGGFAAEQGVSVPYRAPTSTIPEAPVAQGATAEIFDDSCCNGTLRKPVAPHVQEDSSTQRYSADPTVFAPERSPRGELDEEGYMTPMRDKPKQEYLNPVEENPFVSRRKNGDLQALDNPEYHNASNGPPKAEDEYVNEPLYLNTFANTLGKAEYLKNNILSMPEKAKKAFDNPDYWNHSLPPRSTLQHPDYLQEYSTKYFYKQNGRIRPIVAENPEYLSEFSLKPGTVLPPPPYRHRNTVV
# [9] = biological target: Receptor tyrosine-protein kinase erbB-4 (Homo sapiens) (UniProt Q15303); conditions: at 10 µM
# [10] = biological target: Focal adhesion kinase 1 (Homo sapiens) (UniProt Q05397); conditions: at 1 µM
# Chain of Focal adhesion kinase 1 (Homo sapiens) (Q05397 2-1052 limits assumed): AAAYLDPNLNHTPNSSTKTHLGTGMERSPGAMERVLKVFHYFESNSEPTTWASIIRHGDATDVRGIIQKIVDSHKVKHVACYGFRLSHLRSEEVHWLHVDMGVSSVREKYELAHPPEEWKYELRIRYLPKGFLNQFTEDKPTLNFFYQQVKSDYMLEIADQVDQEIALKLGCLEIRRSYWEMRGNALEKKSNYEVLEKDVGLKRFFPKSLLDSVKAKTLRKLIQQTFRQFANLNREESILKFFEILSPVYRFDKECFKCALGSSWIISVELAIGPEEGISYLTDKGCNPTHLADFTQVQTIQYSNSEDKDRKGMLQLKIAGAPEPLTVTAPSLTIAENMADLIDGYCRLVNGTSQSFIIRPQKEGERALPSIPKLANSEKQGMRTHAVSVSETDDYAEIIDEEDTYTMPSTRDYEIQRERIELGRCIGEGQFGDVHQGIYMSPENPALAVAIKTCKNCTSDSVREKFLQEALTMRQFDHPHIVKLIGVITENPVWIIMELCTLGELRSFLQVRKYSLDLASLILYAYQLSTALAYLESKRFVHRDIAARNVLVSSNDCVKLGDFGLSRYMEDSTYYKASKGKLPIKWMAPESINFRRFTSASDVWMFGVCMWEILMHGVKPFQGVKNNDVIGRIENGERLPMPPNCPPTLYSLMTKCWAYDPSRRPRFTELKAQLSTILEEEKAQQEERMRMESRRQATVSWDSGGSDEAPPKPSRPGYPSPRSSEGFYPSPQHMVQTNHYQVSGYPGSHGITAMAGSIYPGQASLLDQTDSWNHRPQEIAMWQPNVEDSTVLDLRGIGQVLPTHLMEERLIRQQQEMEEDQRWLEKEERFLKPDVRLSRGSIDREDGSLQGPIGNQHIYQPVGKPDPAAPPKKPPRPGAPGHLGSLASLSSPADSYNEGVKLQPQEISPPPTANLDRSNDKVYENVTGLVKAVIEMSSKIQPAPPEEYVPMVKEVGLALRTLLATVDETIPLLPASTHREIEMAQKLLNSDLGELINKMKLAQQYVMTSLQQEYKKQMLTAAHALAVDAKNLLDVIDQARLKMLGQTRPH
smiles,measurement,setting,value
COc1ccc(S(=O)(=O)N(CCO)c2ccccc2CN(C)C/C=C/c2ccc(Cl)cc2)cc1,residual activity,[1],90%
same,residual activity,[2],115%
same,residual activity,[3],120%
same,residual activity,[4],112% (inactive)
same,residual activity,[5],107%
same,residual activity,[6],86%
same,residual activity,[7],79%
same,residual activity,[8],110%
same,residual activity,[9],77%
same,residual activity,[10],93%
